Screens as filed in PubChem.
Sampled rows, rich in hits. Any-hit rate of the full collection: about 9%.
ALDH1A1 inh – blocks purified human ALDH1A1 activity; 220,000 tested, 7.3% active; Potency, µM (highest dose often 75.3 µM), usual class: inhibitors; Purified ALDH1A1, NADH fluorescence, propionaldehyde substrate; active = well fitted inhibition curve with a large enough effect, not every such curve was filed as active; inconclusive = small, poorly fitted or top-dose-only effect, or another doubt; inactive = no such curve, though single readings can be large or run the other way
Target sequence (P00352 whole entry, looked up): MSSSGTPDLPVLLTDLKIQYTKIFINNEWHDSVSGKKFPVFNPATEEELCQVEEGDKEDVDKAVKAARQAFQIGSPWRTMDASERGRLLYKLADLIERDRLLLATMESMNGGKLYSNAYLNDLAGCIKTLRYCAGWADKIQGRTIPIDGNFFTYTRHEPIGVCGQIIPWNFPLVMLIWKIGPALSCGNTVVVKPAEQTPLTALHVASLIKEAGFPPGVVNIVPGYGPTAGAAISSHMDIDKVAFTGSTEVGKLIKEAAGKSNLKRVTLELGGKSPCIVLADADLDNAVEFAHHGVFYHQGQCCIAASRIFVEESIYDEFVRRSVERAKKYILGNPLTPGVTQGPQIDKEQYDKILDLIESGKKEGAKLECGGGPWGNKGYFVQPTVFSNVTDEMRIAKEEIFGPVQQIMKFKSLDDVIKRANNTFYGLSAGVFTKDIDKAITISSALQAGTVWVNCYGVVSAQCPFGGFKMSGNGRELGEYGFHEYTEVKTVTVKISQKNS
LMNA splice mod – modulators of lamin A splicing. HeLa LMNA splicing GFP/RFP minigene ratio, 48 h. AID 1487. Potency, µM (series often up to 46.1 µM), actives largely listed as inhibitors. 200,000 tested, 0.01% active; active = well fitted inhibition curve with a large enough effect in the signal ratio, with a control signal flat, not every such curve was filed as active; inconclusive = small, poorly fitted or top-dose-only effect, or effect the other way, or a change in a side signal; the % refers to the signal ratio
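S3 HeLa cells stably expressing lamin A-EGFP splicing minigene plus DsRed2, 600 cells/well, 48 h compound exposure at 37C. Laser-scanning cytometry; analysed as GFP (500-530 nm)/RFP (575-640 nm) total intensity ratio; 0.5% DMSO vehicle.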
HPGD inh – HPGD (human) dehydrogenase inhibition; P15428; purified HPGD, NADH fluorescence kinetic, PGE2 substrate; Potency, µM, usual class: inhibitors; 150,000 tested, 4.3% active; active = well fitted inhibition curve with a large enough effect, not every such curve was filed as active; inconclusive = small, poorly fitted or top-dose-only effect, or another doubt; inactive = no such curve, though single readings can be large or run the other way
Target sequence (P15428 whole entry, looked up): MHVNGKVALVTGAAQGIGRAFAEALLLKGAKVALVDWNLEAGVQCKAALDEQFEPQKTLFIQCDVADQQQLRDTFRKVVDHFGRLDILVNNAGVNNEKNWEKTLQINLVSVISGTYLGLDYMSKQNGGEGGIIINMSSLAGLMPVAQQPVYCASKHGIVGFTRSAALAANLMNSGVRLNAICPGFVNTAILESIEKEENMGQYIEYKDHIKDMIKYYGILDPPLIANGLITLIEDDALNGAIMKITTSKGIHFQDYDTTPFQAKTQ
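NADH formation kinetics: reaction with 30 uM PGE2 and 1 mM NAD+ (final), 20 nM enzyme, Tris-HCl pH 8 with Tween 20, after 15 min compound preincubation at room temperature. Fluorescence change, last versus first of five reads.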
KinaseGlo FLuc – blocks Kinase-Glo luciferase, a counter-screen artifact | Potency, µM (doses to about 38.3 µM), most hits filed as inhibitors | 200,000 tested, 0.28% active | Kinase-Glo luciferase, ATP luminescence, 8 min; note: nearly all actives have a fitted effect of over 60% in size
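Substrate mix (final 50 mM imidazole pH 7.2, 50 mM KCl, 7 mM MgCl2, 10 uM ATP, 0.01% Tween 20, 0.05% BSA) plus pin-tool compound, then Kinase-Glo detection mix; 8 min ambient, luminescence read.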
IMPase Li inh – membrane-permeable IMPase blocker, potentiated with lithium; CHO-M1 cells, IP1 TR-FRET (IP-One), carbachol + lithium; Potency, µM (highest dose often 59.4 µM), actives largely listed as inhibitors; 210,000 tested, 0.35% active;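 note: IP1 builds up when IMPase is blocked and the TR-FRET signal falls; nearly all actives have a fitted effect of over 50% in size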
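Concentration–response in CHO-M1 cells, lithium-potentiated; 30 min at 37C. IP1 detected by competitive TR-FRET after 10 min lysis at RT. Hill-fitted AC50.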
Large screens that a line does not name were inactive. Unless noted, calls come from the whole dose curve; as a rule, active = well fitted curve in the direction sought with a large enough effect; inconclusive = small, poorly fitted or top-dose-only effect, or another doubt; inactive = no such curve, though single readings can be large; an effect the other way counts as inactive or inconclusive.

CCn1ccnc1[C@@H]1C[C@H]2CN(Cc3ccccc3OC)C(=O)[C@]23CCCN13	none (no result: HPGD inh)
O=C(CSc1ncn(-c2ccccc2)n1)Nc1nc2c(s1)CCCC2	ALDH1A1 inh 28µM, HPGD inh inconclusive
COc1ccc(S(=O)(=O)NCCc2csc(-c3ccc(F)cc3)n2)cc1	none (no result: ALDH1A1 inh, HPGD inh, KinaseGlo FLuc, IMPase Li inh)
Cn1cccc1/C=N/n1c(-c2ccc(C(C)(C)C)cc2)n[nH]c1=S	ALDH1A1 inh inconclusive, HPGD inh 11µM
Cc1nnc(N/N=C/c2ccc(-c3ccccc3F)o2)n1N	none (no result: LMNA splice mod, HPGD inh, KinaseGlo FLuc)
Cc1ccc(S(=O)(=O)NC(CC(=O)NC2CCCC2)c2ccco2)cc1 (stereo not given)	ALDH1A1 inh 14µM
O=C(NC1CCCCC1)C(c1cccnc1)N(C(=O)c1ccc(Cl)nc1)C1CCCCC1 (stereo not given)	none (no result: HPGD inh)
CCOC(=O)C1=C(C)NC(=O)C(C(N)=O)C1c1ccccc1 (stereo not given)	none
O=C(/C=C/c1ccc(Cl)c([N+](=O)[O-])c1)Nc1ccc(N2CCCC2)cc1	none
COc1cc(/C=N/NC(=O)Cc2cccs2)c([N+](=O)[O-])cc1OC	ALDH1A1 inh inconclusive
O=C1c2ccccc2C(=O)N1CCCC(=O)N1CCCc2ccccc21	ALDH1A1 inh 14µM
COc1ccc(NC(=O)Cc2ccc(C)cc2)c([N+](=O)[O-])c1	LMNA splice mod inconclusive
CCn1c(C)c(C(C)=O)c(N2CCN(C(c3ccccc3)c3ccccc3)CC2)nc1=S	ALDH1A1 inh 14µM (no result: LMNA splice mod, HPGD inh)
CCOc1ccc(/C=N/OCC(=O)Nc2ccc(OCc3ccccc3)cc2)cc1OC	LMNA splice mod inconclusive, HPGD inh inconclusive
COc1ccc(-c2cc(-c3ccc(OC)cc3)nc(-c3ccc4c(c3)NC(=O)CO4)c2)cc1	ALDH1A1 inh inconclusive
COc1ccc(C(=O)N/N=C/c2sc(N3CCOCC3)nc2-c2ccccc2)cc1OC	none (no result: HPGD inh)
CC1C/C(=N\NC(=O)c2ccc(NS(=O)(=O)c3ccc(Br)cc3)cc2)CC(C)(C)C1 (stereo not given)	ALDH1A1 inh 3.5µM
CN1C(=O)SC(Nc2ccccc2C(=O)O)C1=O (stereo not given)	ALDH1A1 inh inconclusive, HPGD inh inconclusive
Cc1cc(CC(=O)O)n(C)c1C(=O)c1ccc(Cl)cc1	LMNA splice mod inconclusive
Cn1c(O)c(N=NC(=O)Cn2c(C(F)(F)F)nc3ccccc32)c2ccccc21	none
NC(=O)c1ccsc1NC(=O)c1ccc(S(=O)(=O)N2CCCc3ccccc32)cc1	LMNA splice mod inconclusive, HPGD inh inconclusive
CN(NC(=O)c1ccco1)c1nc2ccccc2nc1C(F)(F)F	none (no result: HPGD inh)
O=C(N/N=C/c1ccc(N2CCCCC2)o1)c1ccccc1[N+](=O)[O-]	ALDH1A1 inh inconclusive, HPGD inh 10µM
COc1cc(/C=N/OCC(=O)Nc2ccc(OC(F)F)cc2)ccc1OCc1ccccc1	LMNA splice mod inconclusive
O=S(=O)(Cc1ccccc1)NCC1CCCN(Cc2ccc(F)c(F)c2)C1 (stereo not given)	ALDH1A1 inh inconclusive (no result: LMNA splice mod, HPGD inh)
Cc1ccc(N(CC(O)CON=C2c3ccccc3-c3ccccc32)S(C)(=O)=O)cc1 (stereo not given)	LMNA splice mod inconclusive
COc1ccc(NC(=O)COC(=O)CCCOc2ccc(Cl)cc2Cl)cc1	none
CCc1ccc(NC(=O)C(=O)NCc2ccccn2)cc1	LMNA splice mod inconclusive (no result: HPGD inh)
Cc1ccc(C(=O)c2cc([N+](=O)[O-])ccc2N2CCCCC2)cc1	ALDH1A1 inh 20µM, LMNA splice mod inconclusive
Cc1cc(C)nc(SCC(=O)NC2=NC(=O)C(C)S2)n1 (stereo not given)	ALDH1A1 inh 22µM, HPGD inh inconclusive
CC1CCN(C(=S)c2ccc(N(C)C)cc2)CC1	ALDH1A1 inh 13µM (no result: LMNA splice mod, HPGD inh)
CCN(CC)S(=O)(=O)c1cccc(NC(=O)c2cc3ccccc3o2)c1	ALDH1A1 inh 22µM, LMNA splice mod inconclusive
N#C/C(=C(/O)CN1CCOCC1)c1nc(-c2ccccc2)cs1	none
COc1cc(C(=O)Nc2cc(C)ccn2)cc(OC)c1OC	none
CCC1CCC(c2nnc(-c3ccc([N+](=O)[O-])cc3)o2)CC1 (stereo not given)	ALDH1A1 inh 11.2µM
O=C(NCC(c1cccnc1)N1CCc2ccccc2C1)C(=O)Nc1ccccc1 (stereo not given)	none (no result: ALDH1A1 inh, HPGD inh, KinaseGlo FLuc, IMPase Li inh)
O=C1CCCC/C1=C/Nc1ccc(S(=O)(=O)Nc2ncccn2)cc1	ALDH1A1 inh 22µM
CS(=O)(=O)c1sc2nc(-c3cccs3)cc(-c3ccccc3)c2c1N	ALDH1A1 inh inconclusive, HPGD inh inconclusive, IMPase Li inh inconclusive
Cc1ccc(NC(=O)c2cc(N3C(=O)C=CC3=O)ccc2N2CCOCC2)cc1Cl	ALDH1A1 inh 0.25µM, LMNA splice mod inconclusive, HPGD inh 1.3µM
CCOC(=O)CSc1nnc(-c2ccc(OC)cc2)n1CC	ALDH1A1 inh 2.5µM
CC1(C)CC(=O)C(CC2=C(O)CC(C)(C)CC2=O)C(=O)C1	ALDH1A1 inh 11µM
Cc1nnc(NC(=O)CSc2nnc(-c3ccccc3)n2C)s1	ALDH1A1 inh inconclusive (no result: HPGD inh)
COCCCNC(=S)NNC(=S)Nc1ccc(F)cc1F	ALDH1A1 inh 7.94µM, HPGD inh inconclusive
CCOC(=O)c1[nH]c2c(c1-c1ccccc1)C(=O)CC(c1ccc(OC)c(OC)c1)C2 (stereo not given)	ALDH1A1 inh 12.6µM, LMNA splice mod inconclusive
Cc1c(Cl)cccc1Nc1ccccc1C(=O)O	LMNA splice mod inconclusive, HPGD inh 14µM
CC(SCc1ccccc1)C(=O)N/N=C/c1cccs1 (stereo not given)	none
CCCCNC(=O)COC(=O)c1cc(Br)ccc1Cl	HPGD inh inconclusive
c1ccc(CCc2nn3c(Cn4nnc5ccccc54)nnc3s2)cc1	ALDH1A1 inh 3.5µM, HPGD inh 10µM
CN1/C(=C/C2CC(=O)N(c3ccc([N+](=O)[O-])cc3)C2=O)C(C)(C)c2ccccc21 (stereo not given)	ALDH1A1 inh 11.2µM
O=C1COc2ccc(N3C(=O)C=CC3=O)cc2N1	ALDH1A1 inh 6.31µM (no result: LMNA splice mod, HPGD inh)
COC(=O)c1cccc(Cn2c(Cl)c(/C=N/Nc3ccccc3C)sc2=O)c1	ALDH1A1 inh 22µM, LMNA splice mod inconclusive, HPGD inh inconclusive
Cc1ccc(Sc2ccc(NC(=O)CCl)cc2)c(C)c1	HPGD inh 11.2µM
Cc1ccc(-c2nnn(CC(=O)NCCC3=CCCCC3)n2)cc1	ALDH1A1 inh 28.2µM
O=C(COc1ccccc1Cl)NC(=S)Nc1ccc(CN2CCOCC2)cc1	HPGD inh 25µM
C/C(=N\NC(=O)c1ccc(CN2CCOCC2)cc1)c1cccc([N+](=O)[O-])c1	ALDH1A1 inh 19µM, LMNA splice mod inconclusive
Cc1cc(C(=O)COC(=O)CC2Sc3ccccc3NC2=O)c(C)n1-c1ccc(Br)cc1 (stereo not given)	ALDH1A1 inh 12µM
CCCCOC(=O)c1ccc(NC(=O)C2(c3cccs3)CCOCC2)cc1	none (no result: ALDH1A1 inh, HPGD inh, KinaseGlo FLuc, IMPase Li inh)
CC(C)CCN1C(=O)c2ccc(C(=O)NCC3CCCO3)cc2C1=O (stereo not given)	ALDH1A1 inh 4.5µM
CC(=O)NC(CC(=O)NCCN1C(=O)S/C(=C\c2ccccc2)C1=O)c1ccccc1 (stereo not given)	none (no result: LMNA splice mod, HPGD inh, KinaseGlo FLuc, IMPase Li inh)
O=C(Oc1ccccc1/C=C\C(=O)c1cc2ccccc2o1)c1cccc(F)c1	ALDH1A1 inh 8.91µM, LMNA splice mod inconclusive, HPGD inh inconclusive
